Eight molecules from PubChem BioAssay (EPA / NIEHS) can be followed below.

Active and inactive are the calls of the source. How the source made its calls: active means hit-call score of the fitted dose curve at least 0.9, where 1 is the maximum; inactive means score below 0.9.

A short description of experiment [1]: ATG_E_Box_CIS: Attagene CIS-FACTORIAL HepG2 Assay for human Enhancer Box (E-box) (AID 2282936). The settings on record: HepG2 E-box cis-reporter transcription, actives raise or lower the signal. Summed up:
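Cells: HepG2 (human liver), transient MRTU transfection. Exposure 24 h. RNA → oligo(dT) RT → PCR → 6-FAM label → HpaI → CE. Activity fitted both directions relative to DMSO.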

Experiment [2] is described as follows: ATG_M_61_CIS: Attagene CIS-FACTORIAL HepG2 Assay for M61 Transcription Factor (Internal Marker) (AID 2282937). The conditions noted are these: HepG2 Attagene CIS-FACTORIAL M61 internal marker reporter; actives raise or lower the signal. Summed up:
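Readout: fluorescent reporter mRNA fragments resolved by capillary electrophoresis after RT-PCR. Transiently transfected human HepG2 cells carried MRTU constructs reporting endogenous TF activity; 24 h chemical exposure; gain or loss of signal fitted relative to DMSO.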

Experiment [3] can be described thus: ATG_M_19_CIS: Attagene CIS-FACTORIAL HepG2 Assay for M19 Transcription Factor (Internal Marker) (AID 2282939). The settings on record: HepG2 Attagene CIS-FACTORIAL M19 internal marker reporter; actives raise or lower the signal. Summed up: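 Chemical-treated HepG2 (24 h) with MRTU constructs; reporter transcripts detected by fluorescent RT-PCR fragment analysis on capillary electrophoresis. Internal background marker, DMSO as baseline.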

Experiment [4] in a line: ATG_Ets_CIS: Attagene CIS-FACTORIAL HepG2 Assay for human Erythroblast Transformation Specific (ETS) (AID 2282941). The settings on record: HepG2 ETS cis-reporter transcription, actives raise or lower the signal. The method in brief: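 Steps: transfect HepG2 with multiple reporter units; treat compound 24 h; isolate RNA, DNase-treat, reverse-transcribe; PCR-amplify, label with 6-FAM, digest with HpaI; separate by capillary electrophoresis. Activity fitted both directions versus DMSO.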

Experiment [5] deals with Hepatocyte nuclear factor 3-beta (Homo sapiens) (UniProt Q9Y261). Kind of experiment: ATG_FoxA2_CIS: Attagene CIS-FACTORIAL HepG2 Assay for human Forkhead box A2 (FOXA2) (AID 2282942). The settings on record: HepG2 cis-reporter transcription factor activity, 24 h; actives raise or lower the signal. The method in brief:
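Readout: fluorescent reporter transcripts resolved by capillary electrophoresis after RT-PCR. Transiently transfected HepG2, 24 h compound exposure, endogenous TF activity at cis promoter elements. Gain or loss of signal fitted relative to DMSO.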

Experiment [6] can be described thus: ATG_FoxO_CIS: Attagene CIS-FACTORIAL HepG2 Assay for human Forkhead box O (FoxO) (AID 2282943). The settings on record: HepG2 Attagene cis-reporter, FoxO element, mRNA; actives raise or lower the signal. The method in brief: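 Human hepatoma HepG2 cells carry transiently introduced reporter transcription units controlled by cis promoter elements. Chemical treatment lasted 24 h, and mRNA signal was compared with DMSO.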

Experiment [7] can be described thus: ATG_GATA_CIS: Attagene CIS-FACTORIAL HepG2 Assay for human GATA Binding Protein (AID 2282944). The conditions noted are these: HepG2 GATA cis-element reporter, Attagene multiplex mRNA; actives raise or lower the signal. Summed up:
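Transfected cis-reporter HepG2 cells were treated with chemicals for 24 hours. Total RNA was then converted to cDNA, amplified with reporter-specific primers and analysed by fluorescent capillary electrophoresis, using DMSO-treated wells as baseline.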

Experiment [8] can be described thus: ATG_GLI_CIS: Attagene CIS-FACTORIAL HepG2 Assay for human Zinc Finger Protein GLI1 (AID 2282945). The settings on record: HepG2, Attagene cis-factorial reporter mRNA, GLI element; actives raise or lower the signal. Summed up:
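Bidirectional curve fits relative to DMSO, using reporter mRNA levels from RT-PCR plus capillary electrophoresis. Cells were HepG2 transiently carrying cis-regulated reporter constructs, harvested 24 h after dosing.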

Experiment [9] in a line: ATG_ISRE_CIS: Attagene CIS-FACTORIAL HepG2 Assay for human Interferon Regulatory Factor 1 (IRF1) binding to an Interferon-Stimulated Response Element (ISRE) (AID 2282948). The conditions noted are these: HepG2 ISRE cis-reporter (Attagene), mRNA transcription readout; actives raise or lower the signal. The method in brief:
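Transfected HepG2 (multiple reporter transcription units, cis elements) dosed 24 h. RNA → oligo(dT) RT → PCR → 6-FAM primer extension → HpaI → CE. DMSO = negative control/baseline.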

Experiment [10] in a line: ATG_M_32_CIS: Attagene CIS-FACTORIAL HepG2 Assay for M32 Transcription Factor (Internal Marker) (AID 2282949).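 Further: background control marker of the multiplexed CIS panel rather than a real target.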 The conditions noted are these: HepG2 Attagene cis-factorial M32 reporter, mRNA; actives raise or lower the signal. Summed up: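 HepG2 cells transiently transfected with multiplexed cis-regulated reporter units, dosed 24 h. Reporter mRNA quantified by RT-PCR, 6-FAM labelling, HpaI digestion and capillary electrophoresis; bidirectional fit vs DMSO.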

The nature of experiment [11]: ATG_M_06_CIS: Attagene CIS-FACTORIAL HepG2 Assay for M06 Transcription Factor (Internal Marker) (AID 2282950). The settings on record: HepG2 Attagene CIS-FACTORIAL M06 internal marker reporter; actives raise or lower the signal. The method in brief: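 Cells (HepG2, transiently carrying cis-driven reporter units) receive chemical for 24 h before RNA isolation. Reporter cDNA is PCR-amplified, FAM-labelled by primer extension, HpaI-digested and sized on a capillary analyser.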

The target in experiment [12] is Hypoxia-inducible factor 1-alpha (Homo sapiens) (UniProt Q16665). Description: ATG_HIF1a_CIS: Attagene CIS-FACTORIAL HepG2 Assay for human Hypoxia Inducible Factor 1 (HIF1A) (AID 2282951). The conditions noted are these: HepG2 Attagene cis-factorial HIF1a reporter transcription; actives raise or lower the signal. Summed up: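 RT-PCR/capillary electrophoresis fluorescence readout of reporter transcripts from endogenous-TF-driven cis elements in transfected HepG2 cells, 24 h exposure; activity fitted in both directions against DMSO controls.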

The target of experiment [13] is Hepatocyte nuclear factor 6 (Homo sapiens) (UniProt Q9UBC0). Description: ATG_HNF6_CIS: Attagene CIS-FACTORIAL HepG2 Assay for human Hepatocyte Nuclear Factor 6 (HNF6) (AID 2282952). The conditions noted are these: HepG2 Attagene cis-factorial HNF6 reporter transcription; actives raise or lower the signal. Summed up: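 HepG2 cells transiently transfected with cis-element-driven multiple reporter transcription units, dosed 24 h; reporter mRNA quantified by RT-PCR, FAM primer extension, HpaI digestion and capillary electrophoresis; bidirectional fit versus DMSO baseline.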

Experiment [14] concerns the target Heat shock factor protein 1 (Homo sapiens) (UniProt Q00613). Kind of experiment: ATG_HSE_CIS: Attagene CIS-FACTORIAL HepG2 Assay for human Heat Shock Transcription Factor 1 (HSE) (AID 2282953). The conditions noted are these: HepG2 HSE cis-reporter, Attagene RNA transcription; actives raise or lower the signal. Summed up: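 Liver-derived HepG2 cells carry transiently introduced multiple reporter units governed by cis promoters. Reporter RNA measured 24 h post-dose through reverse transcription, PCR amplification, fluorescent labelling and capillary electrophoresis, normalised to DMSO.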

Experiment [15] is described as follows: ATG_MRE_CIS: Attagene CIS-FACTORIAL HepG2 Assay for human Metal Responsive Element (MRE) (AID 2282954). The settings on record: HepG2 MRE cis-reporter transcription, Attagene multiplex; actives raise or lower the signal. Summed up:
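Transient MRTU transfection of HepG2 (FuGene 6); 24 h dosing; total RNA → oligo(dT) RT, PCR, 6-FAM primer extension, HpaI cut, CE. Bidirectional fit vs DMSO.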

The nature of experiment [16]: ATG_PBREM_CIS: Attagene CIS-FACTORIAL HepG2 Assay for human Phenobarbital-responsive Enhancer Module (PBREM) (AID 2282955). The conditions noted are these: HepG2 PBREM cis-reporter, Attagene multiplexed transcription; actives raise or lower the signal. Summed up: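 Reporter mRNA read by RT-PCR, 6-FAM primer extension, HpaI digestion and capillary electrophoresis. Transfected HepG2 cells, 24 h compound exposure. Gain or loss of signal fitted bidirectionally relative to DMSO baseline.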

A short description of experiment [17]: ATG_ERE_CIS: Attagene CIS-FACTORIAL HepG2 Assay for Estrogen Response Element (ERE) (AID 2282940). The conditions noted are these: HepG2 ERE cis-reporter, Attagene RNA transcript; actives raise or lower the signal. The method in brief:
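Human liver cells (HepG2) bearing transiently transfected, promoter-regulated reporter units were exposed 24 h. Reporter mRNA induction was detected by capillary electrophoresis of labelled RT-PCR products and fitted bidirectionally to DMSO.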

In experiment [18] the target is Bile acid receptor (Homo sapiens) (UniProt Q96RI1). Description: ATG_IR1_CIS: Attagene CIS-FACTORIAL HepG2 Assay for human Nuclear Receptor Subfamily 1 Group H Member 4 (NR1H4), IR1 submotif (AID 2282946). The settings on record: IR1 reporter transcription, actives raise or lower the signal. Summed up: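 Cells (human HepG2) carry transiently transfected cis-promoter reporter transcription units. Compounds are incubated 24 h, total RNA is reverse-transcribed and amplified, and labelled fragments are resolved by capillary electrophoresis. Curves use DMSO as baseline.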

Experiment [19] can be described thus: ATG_GRE_CIS: Attagene CIS-FACTORIAL HepG2 Assay for human Glucocorticoid Response Elements (GRE) (AID 2282947). The conditions noted are these: HepG2 GRE cis-reporter, Attagene multiplex mRNA; actives raise or lower the signal. Summed up: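 Transient MRTU transfection of human HepG2 liver cells; cis-regulated reporters report endogenous factors. 24 h dosing → RNA isolation → RT-PCR → 6-FAM primer extension → HpaI cut → CE fragment analysis. Bidirectional fit, DMSO negative control.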

Sequence of Hepatocyte nuclear factor 3-beta (Homo sapiens) (Q9Y261 whole entry, looked up): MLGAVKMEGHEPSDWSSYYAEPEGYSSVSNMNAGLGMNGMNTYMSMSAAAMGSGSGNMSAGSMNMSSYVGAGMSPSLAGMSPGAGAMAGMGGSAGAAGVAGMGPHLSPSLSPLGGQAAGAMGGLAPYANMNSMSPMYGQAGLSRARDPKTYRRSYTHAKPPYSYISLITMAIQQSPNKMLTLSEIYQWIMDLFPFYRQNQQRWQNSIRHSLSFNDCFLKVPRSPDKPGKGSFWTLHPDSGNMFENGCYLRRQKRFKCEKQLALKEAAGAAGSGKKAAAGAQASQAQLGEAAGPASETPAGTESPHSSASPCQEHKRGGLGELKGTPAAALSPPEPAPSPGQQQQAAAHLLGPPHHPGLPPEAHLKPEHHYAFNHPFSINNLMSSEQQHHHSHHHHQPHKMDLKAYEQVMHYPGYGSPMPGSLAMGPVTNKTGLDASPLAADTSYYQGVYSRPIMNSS
Sequence of Hepatocyte nuclear factor 6 (Homo sapiens) (Q9UBC0 whole entry, looked up): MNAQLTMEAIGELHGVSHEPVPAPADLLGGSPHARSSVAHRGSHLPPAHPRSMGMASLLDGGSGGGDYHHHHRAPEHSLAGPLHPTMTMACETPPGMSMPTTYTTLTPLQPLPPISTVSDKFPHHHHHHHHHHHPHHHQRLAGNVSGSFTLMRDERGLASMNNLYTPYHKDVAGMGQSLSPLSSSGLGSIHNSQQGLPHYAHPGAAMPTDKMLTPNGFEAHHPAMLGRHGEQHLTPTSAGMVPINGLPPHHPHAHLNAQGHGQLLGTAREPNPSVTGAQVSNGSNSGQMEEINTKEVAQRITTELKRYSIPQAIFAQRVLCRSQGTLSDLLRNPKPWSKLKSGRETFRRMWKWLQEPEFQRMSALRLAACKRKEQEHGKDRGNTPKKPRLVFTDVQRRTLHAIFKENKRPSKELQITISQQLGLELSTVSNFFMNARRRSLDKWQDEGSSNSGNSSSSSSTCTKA
Sequence of Hypoxia-inducible factor 1-alpha (Homo sapiens) (Q16665 whole entry, looked up): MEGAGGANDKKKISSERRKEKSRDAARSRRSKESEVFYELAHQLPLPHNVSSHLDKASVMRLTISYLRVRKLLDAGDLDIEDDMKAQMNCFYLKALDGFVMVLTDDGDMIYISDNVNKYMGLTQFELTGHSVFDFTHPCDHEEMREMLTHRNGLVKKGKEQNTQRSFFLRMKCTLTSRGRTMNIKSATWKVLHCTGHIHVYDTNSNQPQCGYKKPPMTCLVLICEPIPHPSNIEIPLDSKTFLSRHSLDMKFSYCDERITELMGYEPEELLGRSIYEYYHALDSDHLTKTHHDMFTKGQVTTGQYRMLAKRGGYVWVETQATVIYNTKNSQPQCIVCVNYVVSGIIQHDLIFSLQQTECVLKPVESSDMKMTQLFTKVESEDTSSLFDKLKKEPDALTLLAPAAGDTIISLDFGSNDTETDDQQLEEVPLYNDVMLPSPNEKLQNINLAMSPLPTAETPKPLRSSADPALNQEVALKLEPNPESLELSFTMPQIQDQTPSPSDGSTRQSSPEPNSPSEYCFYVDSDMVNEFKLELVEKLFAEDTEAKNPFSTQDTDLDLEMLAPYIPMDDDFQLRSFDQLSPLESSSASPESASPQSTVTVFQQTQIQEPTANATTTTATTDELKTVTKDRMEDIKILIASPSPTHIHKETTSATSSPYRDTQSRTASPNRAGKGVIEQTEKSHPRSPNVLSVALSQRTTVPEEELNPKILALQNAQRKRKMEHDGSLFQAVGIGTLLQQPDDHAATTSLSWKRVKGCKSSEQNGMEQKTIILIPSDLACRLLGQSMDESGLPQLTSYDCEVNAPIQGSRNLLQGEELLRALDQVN
Sequence of Bile acid receptor (Homo sapiens) (Q96RI1 whole entry, looked up, the tested form may be a part): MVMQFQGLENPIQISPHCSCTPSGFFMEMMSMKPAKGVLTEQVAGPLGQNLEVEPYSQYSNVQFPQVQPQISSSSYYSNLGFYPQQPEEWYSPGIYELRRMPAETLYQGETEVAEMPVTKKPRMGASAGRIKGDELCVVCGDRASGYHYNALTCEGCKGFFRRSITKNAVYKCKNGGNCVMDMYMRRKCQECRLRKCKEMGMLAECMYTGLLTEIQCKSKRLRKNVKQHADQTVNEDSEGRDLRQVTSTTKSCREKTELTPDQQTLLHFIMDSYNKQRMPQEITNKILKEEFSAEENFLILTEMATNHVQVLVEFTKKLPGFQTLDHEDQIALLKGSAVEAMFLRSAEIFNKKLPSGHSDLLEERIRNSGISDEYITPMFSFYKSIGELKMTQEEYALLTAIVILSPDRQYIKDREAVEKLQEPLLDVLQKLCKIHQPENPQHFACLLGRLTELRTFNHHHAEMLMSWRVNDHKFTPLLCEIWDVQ
Sequence of Heat shock factor protein 1 (Homo sapiens) (Q00613 whole entry, looked up): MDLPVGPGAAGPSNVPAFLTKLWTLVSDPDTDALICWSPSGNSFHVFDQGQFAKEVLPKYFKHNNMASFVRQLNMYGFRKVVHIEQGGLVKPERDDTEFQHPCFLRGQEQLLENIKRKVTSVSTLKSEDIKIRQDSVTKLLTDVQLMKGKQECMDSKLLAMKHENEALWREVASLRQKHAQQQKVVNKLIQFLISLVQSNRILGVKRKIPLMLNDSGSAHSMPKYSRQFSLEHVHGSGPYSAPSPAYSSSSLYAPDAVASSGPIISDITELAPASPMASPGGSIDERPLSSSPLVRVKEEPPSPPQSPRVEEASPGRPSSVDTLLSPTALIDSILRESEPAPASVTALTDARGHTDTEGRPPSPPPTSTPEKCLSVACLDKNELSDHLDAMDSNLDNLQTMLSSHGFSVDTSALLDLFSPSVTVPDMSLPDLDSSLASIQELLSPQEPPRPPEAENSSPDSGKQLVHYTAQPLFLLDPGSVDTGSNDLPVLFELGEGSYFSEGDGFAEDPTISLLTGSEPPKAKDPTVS

Take `O=C1C(N(CO)C(=O)NCO)N(CO)C(=O)N1CO` (stereo not given): the outcome in [1], in experiment [2], in experiment [3], in experiment [4], in experiment [5] and in [6] was inactive. Further, the result in experiment [7], in experiment [8], in experiment [9], in experiment [10], in [11] and in experiment [12] was inactive. Also, the call in [13], in experiment [14], in experiment [15] and in experiment [16] was inactive.
On to `NNC(=O)c1cccc(C(=O)NN)c1`, for which the result in [1], in [2], in experiment [3], in experiment [17], in experiment [4] and in experiment [5] was inactive. Moreover, the result in experiment [6], in [7], in [8], in [18], in [19] and in [9] was inactive. Also, the molecule was classed as inactive in [10], in [11], in experiment [12], in experiment [13], in experiment [14] and in experiment [15]. In addition, the result in [16] was inactive.
A word on the AC50: it is the concentration at which the activity in the assay is half-maximal. On to `c1ccc(-c2ccccn2)nc1`, for which the AC50 in experiment [1] is 61.2 µM (active). In addition, the molecule was called inactive in experiment [2], in [3], in experiment [17], in [4], in [5] and in experiment [6]. In addition, the call in experiment [7], in [8], in [19], in [9], in experiment [11] and in experiment [13] was inactive. Also, the result in experiment [14] and in [15] was inactive.
For `C1=Cc2ccccc2C1`, the outcome in experiment [1], in [2], in experiment [3], in experiment [4], in [5] and in [6] was inactive. Further, the molecule was classed as inactive in experiment [7], in experiment [8], in [9], in experiment [10], in experiment [11] and in experiment [12]. The call in experiment [13], in [14], in experiment [15] and in experiment [16] was inactive.
With `CC=CCO`, the result in [1], in experiment [2], in [3], in [17], in [4] and in experiment [5] was inactive. Also, the molecule was called inactive in experiment [6], in experiment [7], in experiment [8], in [18], in experiment [19] and in experiment [9]. The call in [10], in experiment [12], in experiment [13], in experiment [14], in experiment [15] and in experiment [16] was inactive.
Consider `CC(C)(C)c1ccc(OC(=O)c2ccccc2O)cc1`, for which the result in [1], in experiment [2], in [3], in experiment [4], in [5] and in experiment [6] was inactive. Further, the call in experiment [7], in experiment [8], in [18], in experiment [19], in experiment [9] and in experiment [10] was inactive. Moreover, the outcome in experiment [11], in experiment [12], in experiment [13], in experiment [14], in [15] and in [16] was inactive. The AC50 in [17] was 7.32 µM (active).
As to `C=CC(C)(CCC=C(C)C)OC(=O)CC(C)C` (stereo not given), the result in [1], in experiment [2], in [3], in [4], in experiment [5] and in [6] was inactive. In addition, the call in [8], in experiment [19], in [10], in experiment [11], in experiment [12] and in experiment [13] was inactive. Further, in [16], the result was inactive. Moreover, the AC50 in experiment [9] was 147 µM (active); in [14], 155 µM (active); in experiment [15] it was 148 µM (active).
As to `CCN(CC)c1ccc(C(=O)c2ccccc2C(=O)O)c(O)c1`, the outcome in [1], in [2], in [3], in [4], in experiment [5] and in [7] was inactive. Besides, the outcome in experiment [8], in [19], in experiment [9], in experiment [10], in experiment [11] and in [12] was inactive. The call in [13], in experiment [14] and in experiment [15] was inactive. Moreover, the AC50 in experiment [16] is 1.89 µM (active).
